# Most compounds without a hit are left out; they make up all but 14% or so of the library.
# Pf growth 48h: P. falciparum growth inhibition at 48 hours (one generation) | P. falciparum luciferase growth in erythrocytes, 48 h | Potency, µM (series often up to 28.7 µM), for the others: at the top dose activity change, negative = inhibition, usual class: inhibitors | actives 5.9% (n = 310,000); also: potency is read from the fitted curve at half-maximal effect
#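 Here the parasites carry a stable luciferase gene and grow inside erythrocytes in Albumax-based RPMI medium with compound for one erythrocytic cycle. Activity is scored as loss of luminescent signal.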
# FBPA Giardia inh: Giardia lamblia aldolase inhibition | A8B2U2 | purified Giardia FBPA | Potency, µM (titrated, usually from 59.6 µM), without a hit: at the highest dose activity, negative = inhibition, usual class: inhibitors | actives 0.71% (n = 290,000) | AID 2451; also: potency is read from the fitted curve at half-maximal effect; nearly all actives have a fitted effect of over 55% in size
# Target sequence (A8B2U2 whole entry, looked up): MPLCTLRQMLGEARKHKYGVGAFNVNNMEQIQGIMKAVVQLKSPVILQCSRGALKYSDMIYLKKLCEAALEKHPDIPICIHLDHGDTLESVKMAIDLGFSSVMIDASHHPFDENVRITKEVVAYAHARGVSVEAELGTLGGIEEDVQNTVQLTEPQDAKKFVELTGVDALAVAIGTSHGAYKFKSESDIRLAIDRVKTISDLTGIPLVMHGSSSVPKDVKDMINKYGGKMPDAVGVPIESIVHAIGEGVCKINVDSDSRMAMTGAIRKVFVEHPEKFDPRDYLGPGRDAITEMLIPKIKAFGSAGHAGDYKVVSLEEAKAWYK
#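 Giardia FBPA (40 nM reagent) was preincubated 10 min at RT with compound (up to 57.5 uM final), then substrate plus GAPDH/TPI/NAD/arsenate coupling system with diaphorase/resazurin was added; resorufin fluorescence (525/598 nm) was read after 20 min.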
# HCMV antiviral: inhibitors of human cytomegalovirus | HFF cells, HCMV-luciferase reporter, 72 h; active compounds read low | activity change, negative = inhibition, % at 57.5 µM | actives 4.5% (n = 410,000); in the data active = activity change below about -60%; inconclusive = no clear call, values can overlap the other calls; inactive = above about -39%
#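 Luciferase read-out from HCMV-luciferase-infected HFFs (MOI 1 PFU/cell) 72 h post infection at 37C; compounds added after 16 h cell attachment; activity normalized between buffer-only basal and Salinomycin (10uM) inhibitor controls.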
# Sm TGR inh: inhibitors of Schistosoma mansoni thioredoxin glutathione reductase. Q962Y6. purified TGR, DTNB reduction, TNB absorbance 405 nm. Potency, µM (top dose mostly 114 µM), for the others: top-dose activity change, negative = inhibition, most hits filed as inhibitors. actives 3% (n = 360,000). AID 485364; also: potency is read from the fitted curve at half-maximal effect; nearly all actives have a fitted effect of over 60% in size
#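 TGR 20 nM + NADPH 100 uM (dispensed conc.), cpd preinc 15 min RT; start with NADPH (500 uM addition) then DTNB (15 mM addition). Kinetic TNB absorbance, 405 nm filter. Four-parameter Hill fit across titration.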
# Pf growth 96h: P. falciparum growth inhibition at 96 hour, primary screen for plastid delayed-death inhibitors. Potency, µM (titrated, usually from 28.7 µM), without a hit: at the top dose activity change, negative = inhibition, actives largely listed as inhibitors. P. falciparum luciferase reporter growth, 96 h. actives 6.9% (n = 320,000); also: potency is read from the fitted curve at half-maximal effect
#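 Two parasite generations (96 h, 37 C, 5% CO2) of compound exposure in infected erythrocytes (0.05% parasitemia, 2% hematocrit). Luciferase-reporter P. falciparum; decreased luminescence indicates inhibited growth, aimed at apicoplast-acting delayed death.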
# Starred values were filed as active, the others as inactive; ? = inconclusive; · = not tested or not shown; ! = not confirmed by another sample; [ ] = remark or other dose. Unless noted, calls follow the shape of the dose curve; as a rule, active = well fitted curve in the direction sought with a large enough effect; inconclusive = small, poorly fitted or top-dose-only effect, or another doubt; inactive = no such curve, though single readings can be large; an effect the other way counts as inactive or inconclusive. % is scaled to controls: 0 for no effect and ±100 for the full control effect.
SMILES,Pf growth 48h,FBPA Giardia inh,HCMV antiviral,Sm TGR inh,Pf growth 96h
CC(C)N(Cc1ccccc1)C(=O)C1CCCN(c2ncnc3c2nc2n3CCCCC2)C1 (centres undefined),?,·,-60*,-11%,-5%
N#CC1(c2ccccc2)CCC(=NO)CC1 (centres undefined),·,0%,-13,-1%,1.9µM*
Cc1ccc(S(=O)(=O)N(C)C)cc1NC(=O)Nc1ccccc1,4.1µM*,-5%,-13,4%,17%
Cc1ccc(NS(=O)(=O)c2c(C)nc3sccn3c2=O)cc1C,10%,-9%,?,?,?
O=C(c1ccc(OCCN2CCCCC2)cc1)c1c(-c2ccc(O)cc2)sc2cc(O)ccc12,2.6µM*,5%,-6,4%,2.3µM*
Oc1ccccc1CNCC12CC3CC(CC(C3)C1)C2,0.1µM*,-7%,-15,5%,0.083µM*
Cc1nonc1NC(=O)c1oc2ccc(F)cc2c1C,5%,·,-4,-2%,-16%
COc1ccc(NS(=O)(=O)N2CCCCC2)cc1,·,·,7,·,·
COc1cc(C(=O)Nc2ccc(Nc3ccccc3)cc2)cc(OC)c1OC,-6%,3%,18,4%,13µM*
CCn1ccnc1CN1CCC(n2nccc2NC(=O)CCc2ccccc2)CC1,46%,·,-16,-3%,8.3µM*
COc1ccc(CCNC(=O)c2csc3c2CCCCC3)c(OC)c1,·,·,?,1%,·
Cc1ccc2nc(NCCN)c3ncc(C)n3c2c1,·,-9%,·,·,·
CC(NC(=O)Nc1ccc(Cl)c(Cl)c1)C(c1ccccc1)N1CCOCC1 (centres undefined),?,-15%,-95*,-1%,5.2µM*
CCOC(=O)c1cc2sc(C)cc2n1CC(=O)Nc1ccc2c(c1)OCCO2,-9%,-1%,?,-3%,0.74µM*
O=C(Nc1cccnc1Cl)c1ccc(S(=O)(=O)N2CCCCCC2)cc1,?,1%,-82*,-7%,·
COc1ccc2cc(C(=O)NCc3ccccc3CN3CCCC3)ccc2c1,9.3µM*,·,-33,4%,?
O=C1[C@H]2[C@H]3[C@H](O)[C@H](O)C/C(=N/OCc4ccccc4)[C@H]3CC[C@@H]2C(=O)N1Cc1ccc2c(c1)OCO2,·,-2%[12.9 µM],·,·,·
CCCCCn1c(SCc2cccc(C)c2)nc2c1c(=O)[nH]c(=O)n2C,?,4%,42,1%,9.3µM*
CCCn1c(SCC(=O)Nc2ccc3c(c2)OCO3)nc2c1c(=O)n(C)c(=O)n2C,1%,4%,-19,4%,10µM*
COc1cc(OC)cc(C(=O)NC(=S)Nc2ccc(Cl)c(C(=O)O)c2)c1,1%,-18%,21,22µM*,8%
Cc1ccc2nc(C)cc(C(=O)OCC(=O)Nc3c(C)n(C)n(-c4ccccc4)c3=O)c2c1,3%,2%,-32,4%,4%
O=C(CCc1ccccc1)Nc1cc(Cl)ccc1O,10µM*,-16%,-28,-17%,?
COC(=O)c1ccc(NC(=S)NC2CC(C)(C)NC(C)(C)C2)cc1,-20%,2%,-30,-14%,21%
COc1ccc(C2C3=C(CC(C)(C)CC3=O)N(C)C3=C2C(=O)CC(C)(C)C3)cc1,-15%,12%,6,3%,?
CC(C)CC(=O)NC(c1cccs1)c1ccc2cccnc2c1O (centres undefined),?,0%,·,3%,404%
SMILES,Pf growth 48h,FBPA Giardia inh,HCMV antiviral,Sm TGR inh,Pf growth 96h
COC(=O)c1ccc(C(=O)OC)nc1,35%,1%,17,-4%,-9%
COCCN(C(C)=O)c1nnc(-c2ccccn2)s1,55%,-2%,-6,-2%,·
CN(C)CCCC(=O)c1ccc2c(c1)OCO2,13%,-3%,?,-30%,·
COc1ccc(/C=N/NC(=O)c2cccnc2)cc1COc1ccc(NC(C)=O)cc1,12%,2%,-37,2%,41%
NC(c1csc(Nc2nccc(C(F)(F)F)n2)n1)C1CCCCC1 (centres undefined),·,·,39,·,·
COc1ccc(-c2c/c(=N\c3nc(-c4ccccc4)c(C)s3)c3ccccc3o2)cc1O,?,-2%,-96*,-9%,·
CCS(=O)(=O)c1nnnn1-c1ccccc1S(C)(=O)=O,9.3µM*,2%,-93*,6%,·
O=S(=O)(c1cccs1)N1CCCc2nc(-c3ccc(F)cc3)ccc21,·,·,38,·,·
COc1cccc(C(C)NC(=O)Nc2ccccc2Cl)c1 (centres undefined),?,13%,-64*,·,4%
CN(CCc1ccccc1)C(=O)c1ccc(NC(=O)Cc2ccc(NC(=O)C3CCN(C(=O)C4CCCC4)CC3)cc2)cc1,·,·,-71*,·,·
COc1ccccc1NC(=O)C1=C(C)Nc2nnnn2C1c1cc(Br)c(O)c(OC)c1 (centres undefined),·,·,-8,-17%,·
CC(C)c1ccc(CN2C(=O)C(n3ccc4ccccc43)c3cc(F)ccc32)cc1 (centres undefined),·,·,3,·,·
COc1cccc(NC(=O)N(Cc2cn(C)c3ccccc23)C2CCCCC2)c1,·,·,-104*,?,·
CCNC(=O)/C(=C/c1ccco1)NC(=O)/C=C/c1ccccc1,-15%,-21%,-7,40µM*,8%
O=C(Nc1ccn2ccnc2n1)c1ccccc1C(F)(F)F,·,·,-13,·,·
COc1ccc(C=O)cc1COc1ccccc1F,23%,-2%,-34,-1%,8.3µM*
CCO[C@H]1OC(C(=O)O)=C[C@@H](c2ccc3c(c2)OCO3)[C@@H]1CCCO,0%,9%,-101*,-9%,26%
COc1ccc(C(=O)/C=C/Sc2nc3ccccc3o2)cc1,?,-2%,-105*,0.32µM*,-27%
CCC[C@H]1[C@@H](NC(=O)Nc2ccccc2)CC[C@@]23CCCN2C(=O)CCC[C@@H]13,·,·,7,·,·
CCn1cc([N+](=O)[O-])c(C(=O)Nc2nc3ccc(OC)cc3s2)n1,38%,18%,-89*,·,7%
CCOc1cccc(/C=N/N2CCN(c3ccc(Cl)cc3)CC2)c1O,-19%,4%,-94*,10%,-19%

# From PubChem
